Reference: ChEMBL document CHEMBL4513149, “CO-ADD screening of MMV (CH) - MMV compounds” (2021)
Potency and affinity values are given separately.

Each compound was assayed on Staphylococcus aureus. Conditions: Concentration 20 uM; ASSAY_TEST Inhibition of Bacterial Growth; detection method Absorption (OD600); MEDIA CAMHB; plate type 384well; NBS; CORNING #3640; time 18 hr.

First: CC(C)C(C(=O)Nc1ccc(S(=O)(=O)N(C)C)cc1)c1ccc(Cl)cc1 (stereo unspecified)
Second: Cc1nc2ccccn2c1C(=O)NCc1ccc(Cl)cc1
The Inhibition of the first is lower: 3.5% for the first, 22.95% for the second.

Going from CCOc1ccccc1C(=O)Nc1cccc(-c2nc3ncccn3c2C)c1 to COC(=O)c1ccc(F)cc1NS(=O)(=O)c1cccc(-c2cnn(Cc3ccccc3)c2)c1, the Inhibition rises from 2.54% to 11.02%.

Going from O=C(c1cc2ccccc2o1)N1CCN(Cc2ccc3c(c2)OCO3)CC1 to O=C1N(Cc2cc3ccccc3s2)CC2CN(Cc3ccccc3)CCN12 (stereo unspecified), the Inhibition falls from 8.69% to 3.35%.

Going from CCCn1nnc(NC(=O)COc2ccc(C3CCCCC3)cc2)n1 to COc1cncc(-c2cncc(N3CCN(c4ccncc4)CC3)n2)c1, the Inhibition rises from 2.73% to 18.85%.

Compared with Nc1ncc(-c2cn[nH]c2)cc1-c1nc2cc(Cl)cnc2[nH]1, CC(C)(C)n1nc(-c2ccccc2)c2c(N)ncnc21 is higher in Inhibition: -0.61% for the first, 6.95% for the second.

Going from CNC(=O)C1Cc2ccccc2N1C(=O)Cc1ccc(F)cc1 (stereo unspecified) to CC(C)C(Oc1cccc2ccccc12)C(=O)O (stereo unspecified), the Inhibition falls from 16.81% to 10.48%.

Compared with CC(C)(C)C(=O)N(CCCCCCN1C[C@H](O)[C@@H](O)[C@H](O)[C@H]1CO)C1CCCCCC1, COc1cccc(NC(=O)c2c(NC(=O)c3cccnc3)sc3c2CCC3)c1 is higher in Inhibition: -1.36% for the first, 17.01% for the second.

Going from CCc1ccccc1-n1c(C)cn2c3c(=O)n(C(C(=O)OC)C(C)C)c(=O)n(C)c3nc12 (stereo unspecified) to COc1cc(C(F)(F)F)nc2ccc(C)c(N)c12, the Inhibition rises from 5.27% to 15.64%.
